Source: PubChem
An excerpt weighted towards active compounds, which were near 7.9% of everything screened.
LASV entry inh: inhibitors of Lassa virus binding or cell entry | Lassa virus pseudotype entry inhibition, cell reporter | Potency, µM (top dose mostly 37.9 µM), for inactives: top-dose activity change, negative = inhibition, actives largely listed as inhibitors | hit rate 1.2% among 300,000 | AID 540256; calls by dose curve; tested in HEK293 cells; further: potency means the concentration at half of the fitted maximal effect; nearly all actives have a fitted effect of over 50% in size
Marburg entry inh: blocks Marburg virus binding to or entry into cells. hit rate 1.8% among 300,000. Potency, µM (highest dose often 37.8 µM), for the others: top-dose activity change, negative = inhibition, hits mostly inhibitors. AID 540276. Marburg virus pseudotyped entry inhibition, cell reporter; calls by dose curve; tested in HEK293 cells; further: potency means the concentration at half of the fitted maximal effect
FMDV antiviral: foot and mouth disease virus antiviral activity | FMDV antiviral cell-based qHTS | Potency, µM (highest dose often 57.9 µM), without a hit: at the top dose activity change, negative = inhibition, most hits filed as inhibitors | hit rate 1.2% among 410,000 | AID 1159524; calls by dose curve; tested in HEK293T cells; further: read-out not given here; potency means the concentration at half of the fitted maximal effect; nearly all actives have a fitted effect of over 45% in size
HCV inhibitor: blocks hepatitis C virus; Huh7.5.1 HCVcc-Cre infection, luciferase reporter, 44 h; hit rate 3.4% among 340,000; Potency, µM (doses to about 41.8 µM), for the others: at the top dose activity change, negative = inhibition, hits mostly inhibitors; active means well fitted inhibition curve with a large enough effect; inconclusive means small, poorly fitted or top-dose-only effect, or another doubt; inactive means no such curve, though single readings can be large or run the other way; further: potency means the concentration at half of the fitted maximal effect
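Infectious HCV cell culture screen: compound-treated cells (1,000/well, pre-plated 4 h) are infected with HCVcc-Cre at roughly 0.5 moi and grown 44 h. Infection is quantified by luciferase signal after 15 min substrate incubation at room temperature.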
HCMV inh: human cytomegalovirus inhibition; HFF cells, HCMV-luciferase reporter, 72 h; hits give low values; AID 1259415; hit rate 4.5% among 410,000; activity change, negative = inhibition, % at 57.5 µM; in the data active means activity change below about -60%; inconclusive means no clear call, values can overlap the other calls; inactive means above about -39%
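Two compound doses tested in HFFs infected with HCMV-luciferase, MOI 1 PFU/cell, 72 h at 37C. Lysate luminescence read with OneGlo; data normalized against buffer-only and 10uM Salinomycin inhibitor controls.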
The depositor's hits bear a star; [ ] = remark or other dose. On the % scale 0 is the no-effect control and ±100 the full control effect.

What do the screens show for `COC(=O)[C@@H]1[C@@H](CO)[C@@H]2Cn3c(ccc(Br)c3=O)[C@@H]2N1Cc1cccc(F)c1`?
HCMV inh: -3.2

What do the screens show for `C[C@@H]1CN([C@H](C)CO)C(=O)c2c(c3ccccc3n2C)-c2ccccc2CO[C@H]1CN(C)Cc1ccc(C(F)(F)F)cc1`?
FMDV antiviral: inconclusive; HCMV inh: -106.5*

What do the screens show for `COc1cc(CCCN2C(=O)C(=O)NC[C@@H]2Cc2ccc(O)cc2)cc(OC)c1OC`?
FMDV antiviral: -2.0%; HCV inhibitor: 11.1%; HCMV inh: 26.8

Results for COc1ccc(NC(=O)C2(C)CCN2C2Cc3ccccc3C2)cc1OC (stereo not given) ?
FMDV antiviral: -18.0%; HCMV inh: 12.4

What do the screens show for `CCC1CCCCN1CCCNC(=O)c1cc2c(=O)n(CC)c3ccccc3c2s1` (stereo not given)?
LASV entry inh: inconclusive; Marburg entry inh: -0.6%[46.1 µM]; FMDV antiviral: -13.3%; HCMV inh: 21.3

What do the screens show for `CCc1ncn(CCc2ccccc2OC)c1C(C)C`?
FMDV antiviral: -16.2%; HCMV inh: -17.8

Results for Cc1ccc(NC(=O)c2c(NC(=O)C(F)(F)F)sc3c2CCCCC3)cc1 ?
LASV entry inh: inconclusive; FMDV antiviral: inconclusive; HCMV inh: -99.7*

What do the screens show for `COc1ccc(CNC(=O)Nc2nnc([C@@H]3C[C@H](O)[C@@H](CO)O3)s2)cc1`?
FMDV antiviral: -4.7%; HCMV inh: -83.0*

How did CCOc1ccc(-n2cc(-c3ccccc3)c3c(N4CCC(C)CC4)ncnc32)cc1 do in these assays?
LASV entry inh: -21.6%[46.1 µM]; FMDV antiviral: -18.9%; HCMV inh: -62.6*

Results for O=C(CCn1c2c(c3ccccc31)CCCC2)NNC(=O)c1ccc([N+](=O)[O-])cc1 ?
LASV entry inh: -11.5%; Marburg entry inh: -3.8%; FMDV antiviral: -21.4%; HCV inhibitor: inconclusive; HCMV inh: -10.4

How did CCCCOc1ccc(CNC(=O)CCCN2C(=O)CSc3c2c(C)nn3-c2ccccc2)cc1 do in these assays?
LASV entry inh: inconclusive; FMDV antiviral: -16.1%; HCMV inh: -70.4*

What do the screens show for `O=C1[C@H]2[C@H]3[C@H](O)[C@H](O)C/C(=N\OCc4ccccc4)[C@H]3CC[C@H]2C(=O)N1C[C@@H]1CCCO1`?
Marburg entry inh: -6.8%[14.2 µM]

What do the screens show for `COc1ccc(Cl)cc1NC(=O)CN(C)C(=O)C1CC(=O)N(Cc2ccc(C)cc2)C1` (stereo not given)?
LASV entry inh: 2.7%; Marburg entry inh: -0.8%[46.1 µM]; FMDV antiviral: -7.7%; HCV inhibitor: 31.6µM*; HCMV inh: -4.4

What do the screens show for `Cc1cc(O)c2c(C)c(CC(=O)N3CCN(C(=O)C4COc5ccccc5O4)CC3)c(=O)oc2c1` (stereo not given)?
FMDV antiviral: -15.8%; HCV inhibitor: inconclusive; HCMV inh: -22.1

Results for Cc1cccc(C(=O)NC2CC3CCCC(C2)N3Cc2ccccc2)c1 (stereo not given) ?
LASV entry inh: -11.2%[46.1 µM]; Marburg entry inh: 3.16µM*; FMDV antiviral: -4.7%; HCV inhibitor: -1.0%; HCMV inh: -14.9

What do the screens show for `COc1cc2c(cc1OC)CN(Cc1ccc(C)s1)CC2`?
LASV entry inh: -6.0%; Marburg entry inh: -17.4%; FMDV antiviral: -5.2%; HCV inhibitor: 11.3%; HCMV inh: -95.1*

Results for CCOc1ccc(N2CC(C(=O)Nc3cccc(S(=O)(=O)N4CCOCC4)c3)CC2=O)cc1 (stereo not given) ?
FMDV antiviral: -5.8%; HCMV inh: -19.4

How did CCOc1ccc(CNC(=O)c2sc3nc(C)cc(C)c3c2-n2cccc2)cc1 do in these assays?
LASV entry inh: 3.7%[46.1 µM]; Marburg entry inh: -15.4%[46.1 µM]; FMDV antiviral: 7.8%; HCMV inh: 13.3

How did COc1ccc(N(C)S(=O)(=O)c2cccc(C(=O)Nc3nnc(C4CC4)s3)c2)cc1 do in these assays?
LASV entry inh: inconclusive; Marburg entry inh: 17.1%[46.1 µM]; FMDV antiviral: inconclusive; HCV inhibitor: inconclusive; HCMV inh: inconclusive

What do the screens show for `COc1ccc(Br)cc1C(=O)Nc1ccc(C(=O)NCC(C)C)cc1`?
FMDV antiviral: -6.8%; HCV inhibitor: inconclusive; HCMV inh: inconclusive

Results for COc1ccc(NC(=O)c2cc([N+](=O)[O-])ccc2N2CCCCC2)cc1 ?
LASV entry inh: -2.1%[46.1 µM]; Marburg entry inh: -22.7%[46.1 µM]; FMDV antiviral: -2.2%; HCV inhibitor: inconclusive; HCMV inh: inconclusive

Results for COc1ccc(C(=O)N2CCN(CCNC(=O)C(=O)Nc3ccc(F)cc3)CC2)cc1OC ?
LASV entry inh: 11.1%[46.1 µM]; Marburg entry inh: 18.0%[46.1 µM]; FMDV antiviral: 2.6%; HCV inhibitor: -13.9%; HCMV inh: 11.2

What do the screens show for `CCOC(=O)N1CCN(C(=O)c2ccc3c(c2)N(C)C(=O)/C(=C\c2ccc(OCC)c(OC)c2)S3)CC1`?
LASV entry inh: 5.01µM*; Marburg entry inh: 11.2µM*; FMDV antiviral: 35.5µM*; HCV inhibitor: 10µM*; HCMV inh: inconclusive

How did O=C(NCc1ccccn1)c1cccc(S(=O)(=O)N2CCc3ccccc32)c1 do in these assays?
LASV entry inh: -26.3%; Marburg entry inh: -26.7%; FMDV antiviral: -11.2%; HCV inhibitor: inconclusive; HCMV inh: 8.1

Results for Cc1cnc(NC(=O)c2ccc(F)c(S(=O)(=O)N3CCOCC3)c2)s1 ?
LASV entry inh: 15.2%; Marburg entry inh: -3.6%; FMDV antiviral: -10.1%; HCV inhibitor: inconclusive; HCMV inh: -104.9*

Results for CC(=O)C1=C(S(=O)(=O)c2ccc(C)cc2)CS(=O)(=O)C1 ?
LASV entry inh: -10.1%[46.1 µM]; Marburg entry inh: -2.8%[46.1 µM]; FMDV antiviral: inconclusive; HCV inhibitor: -8.7%; HCMV inh: -100.1*

How did CC(Sc1nnnn1-c1ccc(O)cc1)C(=O)NNC(=O)c1ccc(F)cc1 (stereo not given) do in these assays?
LASV entry inh: -6.6%; Marburg entry inh: -13.2%; FMDV antiviral: -7.0%; HCV inhibitor: 7.08µM*; HCMV inh: 0.1

Results for Fc1ccc(-c2nnc(CN3CCN(c4ccccn4)CC3)o2)cc1 ?
LASV entry inh: inconclusive; Marburg entry inh: 20.3%[46.1 µM]; FMDV antiviral: -6.8%; HCMV inh: 3.7

Results for O=C(NC(=S)Nc1ccc(CN2CCOCC2)cc1)c1ccc(-c2ccc(Cl)cc2)o1 ?
FMDV antiviral: inconclusive; HCV inhibitor: 6.1%; HCMV inh: -28.2

What do the screens show for `CN1C=Nc2c(ncn2C2CCC(CO)O2)C1O` (stereo not given)?
FMDV antiviral: -18.3%; HCMV inh: 2.5

What do the screens show for `CN1CCC(NC(=O)C2(C)CCN2Cc2ccc3ccccc3c2)CC1` (stereo not given)?
FMDV antiviral: -6.4%; HCMV inh: 7.1

How did CC1CN(c2ncnc3c2c(-c2ccccc2)cn3-c2ccc(F)cc2)CC(C)O1 (stereo not given) do in these assays?
LASV entry inh: inconclusive; Marburg entry inh: inconclusive; FMDV antiviral: inconclusive; HCV inhibitor: 10µM*; HCMV inh: 7.7
